Active and inactive are the calls of the source. How the source made its calls: active means hit-call score of the fitted dose curve at least 0.9, where 1 is the maximum; inactive means score below 0.9.
Tests used:
[1] = ATG_GLI_CIS: Attagene CIS-FACTORIAL HepG2 Assay for human Zinc Finger Protein GLI1 (AID 2282945); conditions: HepG2, Attagene cis-factorial reporter mRNA, GLI element; actives raise or lower the signal
Procedure, shortened: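 Bidirectional curve fits relative to DMSO, using reporter mRNA levels from RT-PCR plus capillary electrophoresis. Cells were HepG2 transiently carrying cis-regulated reporter constructs, harvested 24 h after dosing.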

[2] = ATG_GRE_CIS: Attagene CIS-FACTORIAL HepG2 Assay for human Glucocorticoid Response Elements (GRE) (AID 2282947); conditions: HepG2 GRE cis-reporter, Attagene multiplex mRNA; actives raise or lower the signal
Procedure, shortened: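 Reporter transcripts read by RT-PCR with capillary electrophoresis fluorescence after a 24 h chemical exposure of HepG2 cells transiently transfected with multiple cis-element reporter units. Gain or loss fitted against DMSO.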

[3] = ATG_ISRE_CIS: Attagene CIS-FACTORIAL HepG2 Assay for human Interferon Regulatory Factor 1 (IRF1) binding to an Interferon-Stimulated Response Element (ISRE) (AID 2282948); conditions: HepG2 ISRE cis-reporter (Attagene), mRNA transcription readout; actives raise or lower the signal
Procedure, shortened: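 Multiplexed mRNA reporter readout in human liver HepG2 cells: cis-element-driven reporters transfected, compound added for 24 h, transcripts amplified, fluorescently labelled and sized by capillary electrophoresis; curve fitting bidirectional against DMSO.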

[4] = ATG_M_32_CIS: Attagene CIS-FACTORIAL HepG2 Assay for M32 Transcription Factor (Internal Marker) (AID 2282949); conditions: HepG2 Attagene cis-factorial M32 reporter, mRNA; actives raise or lower the signal;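 further: background control marker of the multiplexed CIS panel rather than a real target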
Procedure, shortened: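 HepG2 transfectants (cis-regulated reporter transcription units) dosed 24 h. Reporter mRNA by RT-PCR plus CE, analysed as gain or loss relative to DMSO.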

[5] = ATG_M_06_CIS: Attagene CIS-FACTORIAL HepG2 Assay for M06 Transcription Factor (Internal Marker) (AID 2282950); conditions: HepG2 Attagene CIS-FACTORIAL M06 internal marker reporter; actives raise or lower the signal
Procedure, shortened: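 Measured 24 h post-dosing in transiently transfected HepG2 cells, this internal-marker endpoint reports reporter mRNA via RT-PCR with fluorescent primer extension and capillary electrophoresis. DMSO served as negative control and baseline for bidirectional fitting.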

[6] = target: Hypoxia-inducible factor 1-alpha (Homo sapiens) (UniProt Q16665); assay: ATG_HIF1a_CIS: Attagene CIS-FACTORIAL HepG2 Assay for human Hypoxia Inducible Factor 1 (HIF1A) (AID 2282951); conditions: HepG2 Attagene cis-factorial HIF1a reporter transcription; actives raise or lower the signal
Procedure, shortened: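 Fluorescence intensity of capillary-separated, 6-FAM-labelled reporter amplicons gives mRNA induction in HepG2 cells carrying transfected cis-promoter reporter units; cells exposed 24 h, responses fitted up or down from DMSO.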

[7] = target: Hepatocyte nuclear factor 6 (Homo sapiens) (UniProt Q9UBC0); assay: ATG_HNF6_CIS: Attagene CIS-FACTORIAL HepG2 Assay for human Hepatocyte Nuclear Factor 6 (HNF6) (AID 2282952); conditions: HepG2 Attagene cis-factorial HNF6 reporter transcription; actives raise or lower the signal
Procedure, shortened: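 Twenty-four-hour chemical treatment of reporter-transfected HepG2 cells precedes RNA isolation, DNase-treated reverse transcription and PCR of reporter sequences. Labelled fragments are sized by capillary electrophoresis and fitted bidirectionally versus DMSO.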

[8] = target: Heat shock factor protein 1 (Homo sapiens) (UniProt Q00613); assay: ATG_HSE_CIS: Attagene CIS-FACTORIAL HepG2 Assay for human Heat Shock Transcription Factor 1 (HSE) (AID 2282953); conditions: HepG2 HSE cis-reporter, Attagene RNA transcription; actives raise or lower the signal
Procedure, shortened: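 Reporter mRNA induction in HepG2 is measured 24 h after dosing, using transiently transfected multiplexed cis-regulated reporter units. Signal comes from capillary electrophoresis of labelled RT-PCR products, with DMSO as negative control.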

[9] = ATG_MRE_CIS: Attagene CIS-FACTORIAL HepG2 Assay for human Metal Responsive Element (MRE) (AID 2282954); conditions: HepG2 MRE cis-reporter transcription, Attagene multiplex; actives raise or lower the signal
Procedure, shortened: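 Endogenous MRE-dependent transcription read as reporter mRNA in transiently transfected human HepG2 cells at 24 h. RNA reverse-transcribed, PCR-amplified, labelled and resolved by capillary electrophoresis; gain or loss relative to DMSO.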

[10] = ATG_PBREM_CIS: Attagene CIS-FACTORIAL HepG2 Assay for human Phenobarbital-responsive Enhancer Module (PBREM) (AID 2282955); conditions: HepG2 PBREM cis-reporter, Attagene multiplexed transcription; actives raise or lower the signal
Procedure, shortened: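 Cells were transfected with cis-element reporter units and treated for 24 h, after which RNA was extracted and reporter transcripts measured by RT-PCR and capillary electrophoresis.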

[11] = ATG_PXRE_CIS: Attagene CIS-FACTORIAL HepG2 Assay for human Pregnane X Receptor Element (PXRE) (AID 2282957); conditions: HepG2 Attagene CIS-FACTORIAL PXRE reporter, mRNA; actives raise or lower the signal
Procedure, shortened: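 Bidirectional activity, baselined to DMSO, derived from reporter mRNA fluorescence (RT-PCR plus capillary electrophoresis) in HepG2 cells bearing cis-promoter reporter units, 24 h exposure.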

[12] = ATG_PPRE_CIS: Attagene CIS-FACTORIAL HepG2 Assay for human Peroxisome Proliferator-activated Response Element (PPRE) (AID 2282958); conditions: HepG2 PPRE cis-element reporter, Attagene transcription factor profiling; actives raise or lower the signal
Procedure, shortened: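 In this cell-based multiplex, a PPRE cis element drives a reporter sequence in transiently transfected HepG2 cells. Following 24 h treatment, labeled cDNA amplicons are sized and quantified by capillary electrophoresis, with DMSO defining baseline.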

[13] = ATG_Sox_CIS: Attagene CIS-FACTORIAL HepG2 Assay for human SRY-box transcription factor (SOX) (AID 2282960); conditions: HepG2 Attagene cis-factorial SOX reporter, mRNA; actives raise or lower the signal
Procedure, shortened: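 Measures mRNA induction of a SOX1-associated reporter in HepG2 after 24 h dosing. Fluorescently labelled RT-PCR fragments are separated by capillary electrophoresis, and gain or loss relative to DMSO control is fitted.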

[14] = target: Transcription factor Sp1 (Homo sapiens) (UniProt P08047); assay: ATG_Sp1_CIS: Attagene CIS-FACTORIAL HepG2 Assay for human Specificity Protein 1 (Sp1) (AID 2282961); conditions: HepG2 Sp1 cis-reporter transcription, actives raise or lower the signal
Procedure, shortened: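 Cells: HepG2, transiently transfected with cis-regulated multiplexed reporters. Exposure: 24 h. Detection: reporter transcripts amplified, fluorescently labeled, restriction-digested and sized by capillary electrophoresis. Analysis: bidirectional fit relative to DMSO.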

[15] = target: Signal transducer and activator of transcription 3 (Homo sapiens) (UniProt P40763); assay: ATG_STAT3_CIS: Attagene CIS-FACTORIAL HepG2 Assay for human Signal Transducer and Activator of Transcription 3 (STAT3) (AID 2282963); conditions: HepG2, Attagene cis-factorial STAT3 reporter transcription; actives raise or lower the signal
Procedure, shortened: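 Readout is reporter transcript quantified by RT-PCR and capillary electrophoresis, with 6-FAM primer extension and HpaI digestion. Total RNA is taken 24 h after dosing transiently transfected HepG2 carrying cis-regulated reporter units. Bidirectional fit against DMSO.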

[16] = ATG_TA_CIS: Attagene CIS-FACTORIAL HepG2 Assay for human TA Basal Promoter (AID 2282964); conditions: HepG2 Attagene CIS-factorial TA basal promoter reporter; actives raise or lower the signal
Procedure, shortened: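 Cis-factorial format in HepG2: reporters report endogenous factors, not chimeric Gal4 fusions. After 24 h treatment, reporter transcripts were measured by RT-PCR-capillary electrophoresis fluorescence, analysed bidirectionally versus DMSO.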

[17] = target: Paired box protein Pax-6 (Homo sapiens) (UniProt P26367); assay: ATG_Pax6_CIS: Attagene CIS-FACTORIAL HepG2 Assay for human Paired Box 6 (PAX6) (AID 2282956); conditions: HepG2 CIS-FACTORIAL PAX6 reporter transcription, RNA readout; actives raise or lower the signal
Procedure, shortened: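 Fluorescent RT-PCR products separated by capillary electrophoresis report PAX6-linked promoter mRNA in HepG2 cells 24 h post-dose. Curves fitted bidirectionally, DMSO as negative control.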

[18] = ATG_RORE_CIS: Attagene CIS-FACTORIAL HepG2 Assay for human RAR-related Orphan Receptor Element (RORE) (AID 2282959); conditions: HepG2 Attagene cis-factorial RORE reporter, mRNA; actives raise or lower the signal
Procedure, shortened: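 Endogenous factor activity at a cis response element is read as reporter transcript levels in HepG2 cells, 24 h post-dose. Transcripts are quantified by RT-PCR with capillary electrophoresis, and data fitted in both directions against DMSO.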

[19] = ATG_SREBP_CIS: Attagene CIS-FACTORIAL HepG2 Assay for human Sterol Regulatory Element Binding (SREBP) (AID 2282962); conditions: HepG2 Attagene cis-factorial SREBP reporter, mRNA; actives raise or lower the signal
Procedure, shortened: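 Endogenous factor activity is measured in HepG2 through multiplexed reporter units under cis-element control. Following a 24 h incubation, reporter transcripts are reverse-transcribed, PCR-amplified and sized by capillary electrophoresis; activity is fitted in both directions relative to DMSO.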

[20] = target: Bile acid receptor (Homo sapiens) (UniProt Q96RI1); assay: ATG_IR1_CIS: Attagene CIS-FACTORIAL HepG2 Assay for human Nuclear Receptor Subfamily 1 Group H Member 4 (NR1H4), IR1 submotif (AID 2282946); conditions: IR1 reporter transcription, actives raise or lower the signal
Procedure, shortened: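 HepG2 cells transiently transfected with multiplexed cis-element reporter units read endogenous transcription factor activity. After 24 h compound exposure, reporter mRNA was quantified by RT-PCR, fluorescent labelling, HpaI digestion and capillary electrophoresis; bidirectional fitting versus DMSO baseline.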

Measured: AC50

Sequence of Hypoxia-inducible factor 1-alpha (Homo sapiens) (Q16665 whole entry, looked up): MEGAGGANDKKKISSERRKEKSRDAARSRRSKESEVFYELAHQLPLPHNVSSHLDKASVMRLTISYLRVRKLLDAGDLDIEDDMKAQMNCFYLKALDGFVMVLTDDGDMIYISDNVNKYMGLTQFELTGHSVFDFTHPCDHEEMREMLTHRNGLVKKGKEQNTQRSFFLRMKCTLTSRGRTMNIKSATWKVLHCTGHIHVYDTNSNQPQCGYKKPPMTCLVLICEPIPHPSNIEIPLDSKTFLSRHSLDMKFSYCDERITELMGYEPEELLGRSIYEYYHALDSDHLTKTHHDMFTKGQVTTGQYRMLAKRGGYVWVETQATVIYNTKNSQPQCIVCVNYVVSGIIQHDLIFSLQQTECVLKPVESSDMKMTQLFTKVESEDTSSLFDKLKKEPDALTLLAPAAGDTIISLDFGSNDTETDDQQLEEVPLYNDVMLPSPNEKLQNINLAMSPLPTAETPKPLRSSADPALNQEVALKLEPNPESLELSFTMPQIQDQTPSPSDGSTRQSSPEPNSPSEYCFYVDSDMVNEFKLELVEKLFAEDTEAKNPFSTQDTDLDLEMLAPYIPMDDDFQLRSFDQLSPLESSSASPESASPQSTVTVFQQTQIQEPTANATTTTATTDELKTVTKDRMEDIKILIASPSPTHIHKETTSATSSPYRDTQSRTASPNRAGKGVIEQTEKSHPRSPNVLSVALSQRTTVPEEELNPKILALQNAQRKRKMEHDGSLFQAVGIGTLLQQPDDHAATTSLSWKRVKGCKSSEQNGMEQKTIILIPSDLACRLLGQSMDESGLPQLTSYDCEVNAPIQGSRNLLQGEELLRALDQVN
Sequence of Hepatocyte nuclear factor 6 (Homo sapiens) (Q9UBC0 whole entry, looked up, the tested form may be a part): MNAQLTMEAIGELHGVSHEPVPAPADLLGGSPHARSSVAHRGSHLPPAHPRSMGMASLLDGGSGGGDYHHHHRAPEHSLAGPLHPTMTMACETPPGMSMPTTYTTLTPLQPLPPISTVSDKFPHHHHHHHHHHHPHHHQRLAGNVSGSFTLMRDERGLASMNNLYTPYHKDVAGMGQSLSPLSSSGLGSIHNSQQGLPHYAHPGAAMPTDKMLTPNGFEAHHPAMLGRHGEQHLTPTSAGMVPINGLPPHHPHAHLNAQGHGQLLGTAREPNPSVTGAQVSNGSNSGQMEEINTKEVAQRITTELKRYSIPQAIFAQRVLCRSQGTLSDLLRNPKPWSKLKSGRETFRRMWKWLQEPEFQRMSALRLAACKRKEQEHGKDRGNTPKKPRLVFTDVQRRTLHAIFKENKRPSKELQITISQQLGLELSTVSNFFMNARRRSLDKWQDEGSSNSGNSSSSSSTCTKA
Sequence of Paired box protein Pax-6 (Homo sapiens) (P26367 whole entry, looked up): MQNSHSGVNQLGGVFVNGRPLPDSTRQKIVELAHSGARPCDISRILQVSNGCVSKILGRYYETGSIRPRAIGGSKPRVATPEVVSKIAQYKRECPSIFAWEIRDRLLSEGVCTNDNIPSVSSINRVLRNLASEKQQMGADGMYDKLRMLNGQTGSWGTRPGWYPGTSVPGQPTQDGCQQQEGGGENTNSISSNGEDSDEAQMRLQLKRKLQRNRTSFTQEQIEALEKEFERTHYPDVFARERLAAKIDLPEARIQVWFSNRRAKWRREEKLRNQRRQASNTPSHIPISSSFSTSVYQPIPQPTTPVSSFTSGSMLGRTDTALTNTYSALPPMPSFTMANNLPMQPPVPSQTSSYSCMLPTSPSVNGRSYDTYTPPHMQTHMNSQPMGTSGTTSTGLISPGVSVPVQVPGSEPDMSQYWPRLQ
Sequence of Heat shock factor protein 1 (Homo sapiens) (Q00613 whole entry, looked up): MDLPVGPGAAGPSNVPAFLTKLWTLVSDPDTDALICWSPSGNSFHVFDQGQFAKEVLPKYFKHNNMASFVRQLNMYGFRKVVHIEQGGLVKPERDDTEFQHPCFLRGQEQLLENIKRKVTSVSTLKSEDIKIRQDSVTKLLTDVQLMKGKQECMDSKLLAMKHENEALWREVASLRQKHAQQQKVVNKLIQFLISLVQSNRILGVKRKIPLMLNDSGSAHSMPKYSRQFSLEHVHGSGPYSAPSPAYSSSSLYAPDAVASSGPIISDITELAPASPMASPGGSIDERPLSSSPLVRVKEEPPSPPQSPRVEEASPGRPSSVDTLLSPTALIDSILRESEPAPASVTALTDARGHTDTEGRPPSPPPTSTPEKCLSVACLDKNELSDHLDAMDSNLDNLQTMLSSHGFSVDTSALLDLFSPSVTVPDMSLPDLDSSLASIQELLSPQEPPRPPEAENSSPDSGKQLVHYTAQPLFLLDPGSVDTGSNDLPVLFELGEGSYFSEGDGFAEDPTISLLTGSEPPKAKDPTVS
Sequence of Transcription factor Sp1 (Homo sapiens) (P08047 whole entry, looked up): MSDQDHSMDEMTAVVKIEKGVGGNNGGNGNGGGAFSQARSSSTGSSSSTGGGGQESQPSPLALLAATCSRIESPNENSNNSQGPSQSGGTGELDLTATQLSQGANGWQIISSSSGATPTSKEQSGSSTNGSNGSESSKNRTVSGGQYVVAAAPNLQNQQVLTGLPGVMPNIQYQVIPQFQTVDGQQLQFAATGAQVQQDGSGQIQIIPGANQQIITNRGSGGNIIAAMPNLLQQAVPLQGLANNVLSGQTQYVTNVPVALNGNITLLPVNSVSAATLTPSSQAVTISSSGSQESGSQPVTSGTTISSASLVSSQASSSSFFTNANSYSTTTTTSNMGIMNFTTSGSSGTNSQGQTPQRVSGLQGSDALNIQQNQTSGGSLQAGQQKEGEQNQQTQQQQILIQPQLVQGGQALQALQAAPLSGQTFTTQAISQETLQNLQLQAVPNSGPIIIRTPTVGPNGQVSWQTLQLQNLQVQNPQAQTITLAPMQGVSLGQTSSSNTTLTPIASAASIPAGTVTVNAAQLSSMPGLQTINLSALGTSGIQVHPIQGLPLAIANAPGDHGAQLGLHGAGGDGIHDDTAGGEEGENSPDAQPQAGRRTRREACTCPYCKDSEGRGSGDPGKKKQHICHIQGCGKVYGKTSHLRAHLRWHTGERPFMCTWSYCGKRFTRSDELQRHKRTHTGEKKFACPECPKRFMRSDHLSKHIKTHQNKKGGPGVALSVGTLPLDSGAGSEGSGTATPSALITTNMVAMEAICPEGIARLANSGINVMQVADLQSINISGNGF
Sequence of Signal transducer and activator of transcription 3 (Homo sapiens) (P40763 whole entry, looked up): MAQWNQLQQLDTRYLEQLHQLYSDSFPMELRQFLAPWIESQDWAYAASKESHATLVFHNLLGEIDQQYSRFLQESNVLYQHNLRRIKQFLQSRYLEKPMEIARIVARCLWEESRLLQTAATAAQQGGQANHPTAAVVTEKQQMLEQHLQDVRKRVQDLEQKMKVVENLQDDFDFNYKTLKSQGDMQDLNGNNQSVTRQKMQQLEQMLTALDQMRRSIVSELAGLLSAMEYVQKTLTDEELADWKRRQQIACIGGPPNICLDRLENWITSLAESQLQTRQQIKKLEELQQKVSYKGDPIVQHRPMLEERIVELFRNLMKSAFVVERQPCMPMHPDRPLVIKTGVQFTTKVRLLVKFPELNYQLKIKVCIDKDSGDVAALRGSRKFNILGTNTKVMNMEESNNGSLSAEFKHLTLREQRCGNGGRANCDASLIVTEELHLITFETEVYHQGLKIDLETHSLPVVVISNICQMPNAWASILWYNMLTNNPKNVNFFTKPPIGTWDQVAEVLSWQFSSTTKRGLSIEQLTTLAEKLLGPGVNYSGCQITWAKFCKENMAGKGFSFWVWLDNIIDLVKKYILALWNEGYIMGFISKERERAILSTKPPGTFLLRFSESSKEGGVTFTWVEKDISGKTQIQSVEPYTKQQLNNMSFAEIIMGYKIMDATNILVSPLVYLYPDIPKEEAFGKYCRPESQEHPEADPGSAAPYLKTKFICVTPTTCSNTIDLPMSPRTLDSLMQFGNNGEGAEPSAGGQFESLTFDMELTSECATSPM
Sequence of Bile acid receptor (Homo sapiens) (Q96RI1 whole entry, looked up): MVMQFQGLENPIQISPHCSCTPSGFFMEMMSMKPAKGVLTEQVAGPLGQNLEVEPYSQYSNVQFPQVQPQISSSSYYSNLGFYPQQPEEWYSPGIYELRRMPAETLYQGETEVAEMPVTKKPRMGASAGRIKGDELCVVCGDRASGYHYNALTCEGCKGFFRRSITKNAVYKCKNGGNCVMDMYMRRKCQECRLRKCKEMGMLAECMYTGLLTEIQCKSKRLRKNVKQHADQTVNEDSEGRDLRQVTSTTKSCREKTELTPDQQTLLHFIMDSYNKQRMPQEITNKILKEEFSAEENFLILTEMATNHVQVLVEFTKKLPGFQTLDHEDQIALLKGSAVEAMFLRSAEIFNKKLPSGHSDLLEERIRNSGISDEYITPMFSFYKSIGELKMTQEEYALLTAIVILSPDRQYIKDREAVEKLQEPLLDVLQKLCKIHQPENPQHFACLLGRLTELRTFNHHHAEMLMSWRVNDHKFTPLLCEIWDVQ

CC(=O)CCC1=C(C)CCCC1(C)C
active: [11] 4.36 µM
not listed: [17] | [18] | [19] | [20]
inactive: all other assays above

COc1cc(C)ccc1O
not listed: [7] | [15] | [16] | [19] | [20]
inactive: all other assays above

CCCCC1CCC(=O)O1 (stereo unspecified)
active: [11] 22.4 µM
not listed: [8] | [12] | [14] | [15] | [18] | [20]
inactive: all other assays above

CC(C)CCCCCOC(=O)CS
active: [11] 11.8 µM
not listed: [8] | [12] | [20]
inactive: all other assays above

Cc1ccc2c(c1)CCCN2
active: [11] 65.1 µM
not listed: [8] | [20]
inactive: all other assays above

CCCSSCCC
not listed: [8] | [18] | [20]
inactive: all other assays above

Nc1nc(N)nc(-c2ccccc2)n1
not listed: [8] | [20]
inactive: all other assays above

CCCC1CCCC(=O)O1 (stereo unspecified)
active: [12] 11 µM
not listed: [7] | [20]
inactive: all other assays above

CCC(C)(O)CCCC(C)C (stereo unspecified)
not listed: [1] | [18]
inactive: all other assays above

CC(C)(c1ccccc1)c1ccc(Nc2ccc(C(C)(C)c3ccccc3)cc2)cc1
active: [11] 2.03 µM
not listed: [8] | [12] | [15] | [17] | [18] | [20]
inactive: all other assays above

CO[Si](C)(C)OC
active: [11] 184 µM
not listed: [8] | [18] | [20]
inactive: all other assays above

CC(C)CCOCc1ccccc1
not listed: [7] | [12] | [17] | [20]
inactive: all other assays above

CC1=CC=C(C(C)C)CC1
active: [11] 3.61 µM
not listed: [2] | [12] | [17] | [18] | [20]
inactive: all other assays above

CC(C)OC(=O)c1ccccc1
not listed: [8] | [12] | [14] | [15] | [18] | [19] | [20]
inactive: all other assays above

CC(C)c1cccc(C(C)C)c1N
active: [11] 29.5 µM
not listed: [8] | [19] | [20]
inactive: all other assays above

CCCCCC1=CCCC1=O
active: [4] 148 µM | [11] 27.4 µM
not listed: [1] | [18]
inactive: all other assays above
